Drawing on PubChem BioAssay (NCATS), this text covers activity change, negative = inhibition and Potency for 7 compounds.

Records with an inconclusive call do not appear. The source made the active and inactive calls. The call rests on the fitted dose curve.
Potency means the concentration at half of the fitted maximal effect.

The nature of the assay: Primary qHTS to identify inhibitors of SARS-CoV-2 cell entry (AID 1645846). Further: nearly all actives have a fitted effect of over 45% in size. Conditions: SARS-CoV-2 pseudovirus cell entry assay, luminescence; activity change, negative = inhibition: at 57.1 µM (top of the series) unless noted. An outline of the steps:
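Inhibition of spike-mediated entry was scored in human ACE2-transfected Expi293F cells. Particles were MLV-pseudotyped with Wuhan-Hu-1 S carrying a 19-aa C-terminal deletion; signal was luciferase after two days, scaled between spike PP and fusion-protein-free PP.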
As to `CCC(=O)OC1(C(=O)CCl)C(C)CC2C3CC(F)C4=CC(=O)C=CC4(C)C3(F)C(O)CC21C` (configuration not stated), the activity change, negative = inhibition was -5.75%. As for `O=P(O)(O)OC1C(OP(=O)(O)O)C(OP(=O)(O)O)C(OP(=O)(O)O)C(OP(=O)(O)O)C1OP(=O)(O)O` (configuration not stated), the activity change, negative = inhibition is -23.6%.

Consider `N=c1ccn2c(n1)O[C@@H]1[C@@H](O)[C@H](CO)O[C@@H]12`, for which the Potency was 2510 nM (active). For `CC1CCC(C(C)C)C(OC(=O)c2ccccc2O)C1` (configuration not stated), the Potency result is “inactive”. Take `Cc1ccc(S(=O)(=O)O)cc1`: the activity change, negative = inhibition was -13.7%.

For `CCCCCCCCCCCCCCCCCC(=O)OCCO`, the activity change, negative = inhibition was -12.3%. On to `CC(C)CCC[C@@H](C)[C@H]1CC[C@H]2[C@@H]3CC=C4C[C@@H](O)CC[C@]4(C)[C@@H]3CC[C@]12C`, for which the Potency result is “inactive”.
